# Reference: PubChem BioAssay (NCI)
# About 79,000 compounds went through this panel and 15% of them were active in at least one assay; those are over-represented in the sample as a whole. Values without a mark were called inactive. The source made the active and inactive calls. Cut-off read from the data, not from the text of the source: active = growth inhibition above about 70%; inactive = the rest.
# Legend:
# [1] = NCI Yeast Anticancer Drug Screen. Data for the rad52 strain (AID 147);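 note: 0% = growth of vehicle-treated control cultures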; conditions: S. cerevisiae rad52 mutant growth inhibition, hits give high values
# How it was run: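 Growth of repair-deficient yeast cells was compared between compound-treated and vehicle-treated cultures to give percent inhibition.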
# [2] = NCI Yeast Anticancer Drug Screen. Data for the wt1 strain (AID 149);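 note: 0% = growth of vehicle-treated wt1 cultures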; conditions: S. cerevisiae wt1 strain (SPY 50644) growth inhibition, hits give high values
# How it was run: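 Compounds are added to wt1 yeast cultures. Growth is then measured. Inhibition is expressed relative to vehicle-treated controls.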
# [3] = NCI Yeast Anticancer Drug Screen. Data for the rad50EPP+ strain (AID 151);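 note: 0% = growth of vehicle-treated control cultures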; conditions: S. cerevisiae rad50 mutant strain, hits give high values
# How it was run: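 Measured: growth inhibition of rad50EPP+ yeast. Reference: vehicle-treated controls. Screen uses strains with defined genetic alterations in DNA damage repair or cell cycle control.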
# [4] = NCI Yeast Anticancer Drug Screen. Data for the mgt1 strain (AID 153); conditions: S. cerevisiae mgt1 mutant growth inhibition, hits give high values
# How it was run: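 Compounds were applied to mgt1 mutant yeast, and growth was then compared against vehicle-treated control cultures to give percent inhibition.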
# [5] = NCI Yeast Anticancer Drug Screen. Data for the rad50 strain (AID 155);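 note: 0% = growth of vehicle-only cultures of the same strain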; conditions: S. cerevisiae rad50 strain growth inhibition, hits give high values
# How it was run: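 Inhibition values express reduced yeast growth in compound-treated cultures relative to vehicle-treated controls.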
# [6] = NCI Yeast Anticancer Drug Screen. Data for the mec2-1 strain (AID 157); conditions: S. cerevisiae mec2-1 strain, hits give high values
# How it was run: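 Compounds were applied to mec2-1 yeast cells. Their growth was then compared with that of vehicle-treated cultures to give growth inhibition.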
# [7] = NCI Yeast Anticancer Drug Screen. Data for the rad14 strain (AID 159);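 note: 0% = growth of vehicle-treated control cultures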; conditions: S. cerevisiae rad14 strain growth inhibition, hits give high values
# How it was run: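 A mutant yeast strain defective in DNA damage repair is treated with compound; inhibition of its growth is scored against untreated, vehicle-exposed cultures.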
# [8] = NCI Yeast Anticancer Drug Screen. Data for the sgs1 mgt1 strain (AID 161);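 note: 0% = growth of cultures given vehicle only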; conditions: S. cerevisiae sgs1 mgt1 strain, hits give high values
# How it was run: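 Growth of a repair-deficient yeast mutant was monitored after compound treatment and expressed as inhibition relative to vehicle-treated cultures.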
# [9] = NCI Yeast Anticancer Drug Screen. Data for the CLN2oe strain (AID 163);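 note: 0% = growth of vehicle-only control cultures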; conditions: S. cerevisiae CLN2oe strain, hits give high values
# How it was run: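 Cells of an engineered yeast line with disturbed cell-cycle regulation are treated with compound. Inhibition of growth is then calculated relative to the vehicle-treated reference.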
# [10] = NCI Yeast Anticancer Drug Screen. Data for the cln2 rad14 strain (AID 165);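 note: 0% = growth equal to vehicle treated cultures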; conditions: S. cerevisiae cln2 rad14 strain, hits give high values
# How it was run: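 Strain: cln2 rad14 yeast, altered in cell cycle control and DNA damage repair. Read-out: growth inhibition vs vehicle.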
# [11] = NCI Yeast Anticancer Drug Screen. Data for the bub3 strain (AID 167); conditions: S. cerevisiae bub3 mutant strain, hits give high values
# How it was run: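 Steps: expose the mutant yeast strain to compound; grow alongside vehicle-treated cultures; measure growth; express inhibition against the vehicle cultures.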
# [12] = NCI Yeast Anticancer Drug Screen. Data for the wt2 strain (AID 169);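 note: 0% = growth of vehicle-treated yeast cultures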; conditions: S. cerevisiae wt2 strain growth inhibition, hits give high values
# How it was run: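 Growth of compound-treated yeast is measured and expressed as inhibition relative to vehicle-only controls.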
# [13] = NCI Yeast Anticancer Drug Screen. Data for the mlh1 strain (AID 171);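 note: 0% = growth of vehicle-treated control cultures of the same strain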; conditions: S. cerevisiae mlh1 strain growth inhibition, hits give high values
# How it was run: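 Test agents were incubated with yeast bearing a defined DNA damage repair or cell cycle control alteration; values are growth inhibition normalised to vehicle-treated cultures.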
# [14] = NCI Yeast Anticancer Drug Screen. Data for the sgs1 strain (AID 173);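 note: 0% = growth of vehicle-only control cultures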; conditions: S. cerevisiae sgs1 mutant, hits give high values
# How it was run: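 Strain with an altered DNA repair or cell cycle pathway exposed to compound. Growth then measured. Value = inhibition versus vehicle control.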
# [15] = NCI Yeast Anticancer Drug Screen. Data for the mlh1 rad18 strain (AID 175); conditions: S. cerevisiae mlh1 rad18 strain growth inhibition, hits give high values
# How it was run: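 A repair-deficient yeast strain is exposed to test compound, and growth is scored relative to vehicle-treated controls.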
# [16] = NCI Yeast Anticancer Drug Screen. Data for the rad18 strain (AID 177); conditions: S. cerevisiae rad18 mutant growth inhibition, hits give high values
# How it was run: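 DNA-repair-defective yeast; compound treatment; growth inhibition scored against vehicle.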
# [17] = at 5.0 µM (retest, dose inferred, filed as 0.5)
# [18] = at 50.0 µM (retest, dose inferred, filed as 5.0)
smiles,measurement,setting,value
Cn1cc(NC(=O)c2cc(NC(=O)CN=C(N)N)cn2C)cc1C(=O)NCCC(=N)N,growth inhibition,[1]; at 1.2 µM,21%
same,growth inhibition,[1]; at 3.7 µM,7%
same,growth inhibition,[1]; at 11.0 µM,56%
same,growth inhibition,[1]; at 33.0 µM,97% (active)
same,growth inhibition,[1]; at 100.0 µM,98% (active)
same,growth inhibition,[2]; at 1.2 µM,17%
same,growth inhibition,[2]; at 3.7 µM,26%
same,growth inhibition,[2]; at 11.0 µM,24%
same,growth inhibition,[2]; at 33.0 µM,85% (active)
same,growth inhibition,[2]; at 100.0 µM,96% (active)
same,growth inhibition,[3]; at 1.2 µM,19%
same,growth inhibition,[3]; at 3.7 µM,1%
same,growth inhibition,[3]; at 11.0 µM,24%
same,growth inhibition,[3]; at 33.0 µM,73% (active)
same,growth inhibition,[3]; at 100.0 µM,96% (active)
same,growth inhibition,[4]; at 1.2 µM,1%
same,growth inhibition,[4]; at 3.7 µM,6%
same,growth inhibition,[4]; at 11.0 µM,5%
same,growth inhibition,[4]; at 33.0 µM,94% (active)
same,growth inhibition,[4]; at 100.0 µM,99% (active)
same,growth inhibition,[5]; at 1.2 µM,0%
same,growth inhibition,[5]; at 3.7 µM,4%
same,growth inhibition,[5]; [17],-30%
same,growth inhibition,[5]; at 11.0 µM,67%
same,growth inhibition,[5]; at 33.0 µM,97% (active)
same,growth inhibition,[5]; [18],87% (active)
same,growth inhibition,[5]; at 50.0 µM,89.2% (active)
same,growth inhibition,[5]; at 100.0 µM,97% (active)
same,growth inhibition,[6]; at 1.2 µM,20%
same,growth inhibition,[6]; at 3.7 µM,18%
same,growth inhibition,[6]; [17],-11%
same,growth inhibition,[6]; at 11.0 µM,31%
same,growth inhibition,[6]; at 33.0 µM,95% (active)
same,growth inhibition,[6]; [18],44%
same,growth inhibition,[6]; at 50.0 µM,87.5% (active)
same,growth inhibition,[6]; at 100.0 µM,99% (active)
same,growth inhibition,[7]; at 1.2 µM,18%
same,growth inhibition,[7]; at 3.7 µM,-2%
same,growth inhibition,[7]; at 11.0 µM,35%
same,growth inhibition,[7]; at 33.0 µM,97% (active)
same,growth inhibition,[7]; at 100.0 µM,98% (active)
same,growth inhibition,[8]; [17],7%
same,growth inhibition,[8]; [18],11%
same,growth inhibition,[8]; at 50.0 µM,84.6% (active)
same,growth inhibition,[9]; at 1.2 µM,-1%
same,growth inhibition,[9]; at 3.7 µM,0%
same,growth inhibition,[9]; at 11.0 µM,16%
same,growth inhibition,[9]; at 33.0 µM,96% (active)
same,growth inhibition,[9]; at 100.0 µM,97% (active)
same,growth inhibition,[10]; [17],-13%
same,growth inhibition,[10]; [18],28%
same,growth inhibition,[10]; at 50.0 µM,68.5%
same,growth inhibition,[11]; at 1.2 µM,11%
same,growth inhibition,[11]; at 3.7 µM,18%
same,growth inhibition,[11]; [17],6%
same,growth inhibition,[11]; at 11.0 µM,2%
same,growth inhibition,[11]; at 33.0 µM,93% (active)
same,growth inhibition,[11]; [18],70% (active)
same,growth inhibition,[11]; at 50.0 µM,87.3% (active)
same,growth inhibition,[11]; at 100.0 µM,97% (active)
same,growth inhibition,[12]; at 1.2 µM,17%
same,growth inhibition,[12]; at 3.7 µM,13%
same,growth inhibition,[12]; at 11.0 µM,23%
same,growth inhibition,[12]; at 33.0 µM,95% (active)
same,growth inhibition,[12]; at 100.0 µM,97% (active)
same,growth inhibition,[13]; at 1.2 µM,-8%
same,growth inhibition,[13]; at 3.7 µM,-16%
same,growth inhibition,[13]; at 11.0 µM,-7%
same,growth inhibition,[13]; at 33.0 µM,93% (active)
same,growth inhibition,[13]; at 100.0 µM,98% (active)
same,growth inhibition,[14]; at 1.2 µM,4%
same,growth inhibition,[14]; at 3.7 µM,6%
same,growth inhibition,[14]; at 11.0 µM,17%
same,growth inhibition,[14]; at 33.0 µM,93% (active)
same,growth inhibition,[14]; at 100.0 µM,96% (active)
same,growth inhibition,[15]; [17],-18%
same,growth inhibition,[15]; [18],94% (active)
same,growth inhibition,[15]; at 50.0 µM,85.5% (active)
same,growth inhibition,[16]; at 1.2 µM,-4%
same,growth inhibition,[16]; at 3.7 µM,-18%
same,growth inhibition,[16]; at 11.0 µM,14%
same,growth inhibition,[16]; at 33.0 µM,95% (active)
same,growth inhibition,[16]; at 100.0 µM,97% (active)
